This is one part of a sample in which hits are shown more often than they occur.
VHR inh color: VHR1 (DUSP3) phosphatase inhibition; actives 0.7% (n = 50,000); inhibition, % at 20 µM; recombinant VHR phosphatase, colorimetric substrate read-out; P51452; in the data active = inhibition above about 60%
Target sequence (P51452 whole entry, looked up): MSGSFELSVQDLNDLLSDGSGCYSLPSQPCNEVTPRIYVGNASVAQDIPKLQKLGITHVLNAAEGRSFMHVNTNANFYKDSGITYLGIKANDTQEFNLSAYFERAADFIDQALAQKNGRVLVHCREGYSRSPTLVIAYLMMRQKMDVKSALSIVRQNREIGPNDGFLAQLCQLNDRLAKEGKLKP
Starred values were filed as active, the others as inactive; + = active, no number.

SMILES	VHR inh color
O=C1N=c2ccccc2=C1c1sc(Nc2ccc(O)cc2)nc1O	57.8*
N#C/C(=C\c1ccc(C(=O)O)cc1)C(=O)NCc1ccco1	-3.0
O=C(O)C1C(C(=O)Nc2ccccc2)C2C=CC1C21CC1 (configuration not stated)	-18.0
O=C(O)C(Cc1ccccc1)N1C(=O)/C(=C/c2cccc3ccccc23)SC1=S (configuration not stated)	-12.6
CCOc1ccc(Nc2nc(O)c(C3=c4cc(Br)ccc4=NC3=O)s2)cc1	-13.5
CSC(=N)/C(C#N)=N/Nc1ccccc1	-5.4
COc1ccc(-c2cc(C(=O)NCCc3ccc(OC)c(OC)c3)c3ccccc3n2)c(OC)c1	-41.4
O=C(COc1ccc(Cl)cc1)Nc1ccccc1C(F)(F)F	-1.6
O=C1C(Cl)=C/C(=N\S(=O)(=O)c2ccc(Cl)cc2)C(Cl)=C1Cl	96.0*
CCOC(=O)c1c(NC(=O)C2C3C=CC(C3)C2C(=O)O)sc(C)c1C (configuration not stated)	-48.6
C(=N\n1cnnc1)/c1cccc(OCCOc2ccc(C3CCCCC3)cc2)c1	103.5*
O=[N+]([O-])c1ccccc1OCCOc1ncnc2ccccc12	-15.9
COc1ccc(N2Cc3ccc(C(=O)N/N=C\c4ccc(Br)cc4)cc3C2)cc1	-14.7
Cc1ccc(C)c(-c2csc(NC(=O)C3C4CCC(C4)C3C(=O)O)n2)c1 (configuration not stated)	6.2
O=C(Nc1ccccc1C(F)(F)F)c1ccc2ccccc2c1	15.5
CC(Oc1cccc(Cl)c1)C(=O)Nc1ccccc1Br (configuration not stated)	-12.0
O=[N+]([O-])c1cccc(C2Nc3ccc(Cl)cc3C3C=CCC32)c1 (configuration not stated)	2.3
O=C(Cn1cc(/C=C2\NC(=O)NC2=O)c2ccccc21)Nc1ccccc1	-14.7
COc1cccc2c1NC(c1cccc3ccccc13)C1CC=CC21 (configuration not stated)	88.3*
Cc1cc(=O)oc2cc(OCC(=O)c3ccc(Cl)cc3)c(Cl)cc12	5.4
O=Cc1ccc(Oc2ncnc3ccccc23)cc1	97.2*
O=C(NCc1cccnc1)C(=O)Nc1ccc(Cl)c(C(F)(F)F)c1	-52.3
O=C(O)c1cccc2c1NC(c1cccc(Cl)c1Cl)C1CC=CC21 (configuration not stated)	-4.7
COc1cccc(NC(=O)C(=O)N/N=C/c2ccc(C(=O)O)cc2)c1	-13.9
CCCOc1cccc(C(=O)Nc2cccc(C(=O)Nc3ccccc3C(=O)O)c2)c1	-11.9
SMILES	VHR inh color
COc1ccc(-c2csc(Nc3ccc(N)cc3)n2)cc1OC	90.1*
O=C1OC(c2ccc(F)cc2)=N/C1=C\c1ccc(OC(=O)c2ccccc2Cl)cc1	-0.8
C#CCn1cc(/C=C2\C(=O)NC(=O)N(c3ccc(Br)c(C)c3)C2=O)c2ccccc21	16.1
c1ccc2c(CNC34CC5CC(CC(C5)C3)C4)c[nH]c2c1	+
Clc1ccc(-n2ncnc2-c2cccc(Cl)c2)cc1	0.5
O=C(Nc1ccc(-c2nc3ccccc3s2)c(O)c1)c1cc2ccccc2o1	-6.8
CC1=NN(C(=O)Cc2ccc([N+](=O)[O-])cc2)C(O)(c2ccc(Cl)cc2)C1 (configuration not stated)	-7.1
COc1ccc(N(CC(=O)NCc2ccccc2OC)S(=O)(=O)c2ccccc2)cc1Cl	2.2
CC(=O)N1c2ccc3ccccc3c2C2C=CCC2C1c1ccc(Br)cc1 (configuration not stated)	2.0
Cc1ccc(-n2[nH]c(C)c(/C=N/NC(=O)c3ccccc3[N+](=O)[O-])c2=O)cc1C	-12.9
Cc1cc(C)c(NC(=O)C2C3C4CCC(C4)C23)c(C)c1 (configuration not stated)	113.9*
O=C1C(Cl)=CC(=NS(=O)(=O)c2ccc(Cl)cc2)c2ccccc21	3.7
COc1cc(/C=c2/sc3nc4ccccc4n3c2=O)cc(Br)c1OCc1ccccc1	-7.6
O=C(Nc1ccccc1C(F)(F)F)c1cccc(OCc2ccccc2)c1	114.0*
Cc1ccc(N2NC(=O)/C(=C/c3cc([N+](=O)[O-])ccc3Cl)C2=O)cc1C	64.5*
Cc1ccc(-c2cc(-c3ccccc3)nc(N/N=C/c3ccccc3O)n2)cc1	-7.9
CC(C)(C)c1ccc(/C=C/C(=O)Nc2ccccc2C(N)=O)cc1	-8.9
O=C(Nc1ccc2c3c(cccc13)CC2)c1ccccc1[N+](=O)[O-]	-18.0
CCOC(=O)c1ccc2c(c1)C1C=CCC1C(c1cccc3ccccc13)N2 (configuration not stated)	40.4
O=C(/C=C/c1ccc2c(c1)OCO2)Nc1c(F)c(F)c(F)c(F)c1F	2.9
Cc1cccc(OCC(=O)Nc2ccccc2C(F)(F)F)c1	-21.5
Cc1c(Cl)ccc2c1NC(C(=O)O)C1CC=CC21 (configuration not stated)	84.2*
O=C1NC(=O)N(c2ccc(Cl)cc2)C(=O)/C1=C/c1ccccc1	-28.6
Cc1ccc(C)c(-c2csc(N)c2C(=O)OC(C)C)c1	8.3
O=C(Nc1ccc(Cl)cc1)C1C2C3CCC(C3)C12 (configuration not stated)	118.0*
SMILES	VHR inh color
O=C(Nc1ccccc1Cl)c1ccn(C(=O)c2cccc(Cl)c2)n1	1.1
CCOc1ccccc1NC(=O)COc1ccccc1Cl	8.5
O=c1cc(-c2cc(O)c3c(O)c4ccccc4c(O)c3c2O)c(=O)c2c(=O)c3ccccc3c(=O)c1=2	-8.9
CCOc1ccc2oc(-c3ccccc3)c(C(=O)O)c2c1	-21.4
CCc1ccc(C2Nc3ccccc3NC3=C2C(=O)CC(c2ccc(OC)c(OC)c2)C3)cc1 (configuration not stated)	115.4*
Cc1ccc2c(c1)NC(c1ccc3c(c1)OCO3)C1=C(CC(c3ccccc3)CC1=O)N2 (configuration not stated)	117.5*
COc1ccc(/C(C)=N/N=C2/NC(=O)C(CC(=O)Nc3cccc([N+](=O)[O-])c3)S2)cc1 (configuration not stated)	-7.0
COc1ccc(S(=O)(=O)/N=C2C=C/C(=N\S(=O)(=O)c3ccc(OC)cc3)C=C/2Cl)cc1	-16.5
CCOc1cc(N2CCOCC2)c(OCC)cc1N	88.3*
C=CCc1cc(/C=C2\C(=O)NC(=O)N(c3cc(C)cc(C)c3)C2=O)cc(OC)c1OC	46.8
CCOC(=O)C1=C(C)N=c2s/c(=C\C=C\c3ccccc3)c(=O)n2C1c1cccc([N+](=O)[O-])c1 (configuration not stated)	-0.3
Cc1ccc([N+](=O)[O-])cc1-c1ccc(/C=C2/C(=O)NN(c3ccc(Cl)cc3)C2=O)o1	74.4*
Cc1cccc(NC(=O)C2C(c3ccccc3)=C2c2ccccc2)c1C	-1.9
Cn1c(=O)c2c([nH]c(=S)n2Cc2ccccc2Cl)n(C)c1=O	95.4*
Cn1c(-c2nc3ccccc3n2C)nc2ccccc21	-7.3
CN(C)c1ccc(/C=C(\NC(=O)c2ccc([N+](=O)[O-])cc2)C(=O)NN)cc1	9.1
C/C(=N\N1C(=O)CN(Cc2ccccc2)C1c1ccccc1)c1ccccc1 (configuration not stated)	-15.8
COc1cc(NC(=O)c2ccccc2Br)c2ncccc2c1	-17.6
Cc1cc(=O)oc2cc(OC/C(=N\O)c3ccc(Cl)cc3)c(Cl)cc12	106.5*
O=C(Nc1ccc(Cc2ccncc2)cc1)Nc1cccc2ccccc12	24.5
COCCOC(=O)C1=C(C)NC(=O)CC1c1c(F)cccc1Cl (configuration not stated)	-11.3
Cc1[nH][nH]c(=O)c1C(c1ccccc1F)C(C#N)C#N (configuration not stated)	-7.0
COc1ccc(C2CC(=O)C3=C(C2)Nc2ccccc2NC3c2ccncc2)cc1OC (configuration not stated)	6.8
O=C1N=c2ccccc2=C1c1sc(=S)n(Cc2ccco2)c1O	4.6

Assay outcomes deposited in PubChem BioAssay by Sanford-Burnham Center for Chemical Genomics.
